From PubChem BioAssay (Tox21)
Results filed as inconclusive are left out. Activity calls are given as the source filed them. Unless noted, calls follow the shape of the full dose curve.

Key:
[1] = qHTS assay to identify small molecule agonists of the vitamin D receptor (VDR) signaling pathway - cell viability counter screen (AID 743224; active = well fitted curve in the direction sought with a large enough effect in the repeat runs; an effect the other way counts as inactive or inconclusive; also: series mostly up to about 63 µM; nearly all actives have a fitted effect of over 50% in size)
Procedure, shortened: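 VDR-bla cell line, quantitative HTS format; 16 h compound incubation (37C, 5% CO2); ATP-based CellTiter-Glo luminescence measured in the reporter assay wells.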

[2] = qHTS assay to identify small molecule agonists of the NFkB signaling pathway (AID 1159509; active = well fitted curve in the direction sought with a large enough effect in the signal ratio in the repeat runs, not every such curve was filed as active; the % refers to the signal ratio; also: series mostly up to about 61 µM)
Procedure, shortened: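 NFkB-bla ME-180 cells with a beta-lactamase reporter under an NF-kB response element were plated overnight, treated with compounds in DMSO for 5 hr at 37 C, then loaded with FRET substrate for 1.5 hr at room temperature.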

[3] = qHTS assay to identify small molecule agonists of the NFkB signaling pathway - cell viability counter screen (AID 1159515); also: series mostly up to about 61 µM; nearly all actives have a fitted effect of over 55% in size
Procedure, shortened: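 Viability in NFkB-bla ME-180 cells was measured by CellTiter-Glo luminescence, 30 min room temperature, in wells already treated 5 hr with compounds and read for reporter FRET.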

[4] = qHTS assay to identify small molecule agonists of the endoplasmic reticulum stress response signaling pathway (AID 1159516; active = well fitted activation curve with a large enough effect in the signal ratio in the repeat runs, not every such curve was filed as active; the % refers to the signal ratio)
Procedure, shortened: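 ER stress element reporter (bla) in HeLa. 1,500 cells/well, overnight attachment; 5 hr compound; 2 hr RT substrate; dual-emission fluorescence.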

[5] = qHTS assay to identify small molecule agonists of the endoplasmic reticulum stress response signaling pathway - cell viability counter screen (AID 1159517);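 also: HeLa cells carrying an ER stress response element beta-lactamase reporter; series mostly up to about 61 µM; nearly all actives have a fitted effect of over 50% in size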
Procedure, shortened: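 Counter-screen wells were identical to the reporter wells. Cells were plated at 1,500 per well and dosed for 5 hr, then read for luminescence 30 min after CellTiter-Glo addition.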

[6] = qHTS assay to identify small molecule antagonists of the retinoid-related orphan receptor gamma (ROR-gamma) signaling pathway - cell viability counter screen (AID 1159520; active = well fitted curve in the direction sought with a large enough effect in the repeat runs; an effect the other way counts as inactive or inconclusive; also: nearly all actives have a fitted effect of over 50% in size)
Procedure, shortened: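 Tet-on ROR gamma CHO cells were given compounds for 2 hr, then doxycycline hyclate at 1 uM final, and incubated 16 hr at 37 C. Viability was measured as ATP content by CellTiter-Glo luminescence.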

[7] = molecular target: Nuclear receptor ROR-gamma (Homo sapiens) (UniProt P51449); test: qHTS assay to identify small molecule antagonists of the retinoid-related orphan receptor gamma (ROR-gamma) signaling pathway (AID 1159521; active = well fitted curve in the direction sought with a large enough effect in the repeat runs; an effect the other way counts as inactive or inconclusive;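 also: CHO cells with doxycycline inducible ROR-gamma driving an RORE luciferase reporter; top concentration of the series differs between compounds; nearly all actives have a fitted effect of over 50% in size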)
Procedure, shortened: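 Readout: ONE-Glo luciferase luminescence, 30 min at room temperature. System: Tet-on RORγ CHO, RORE-LUC. Sequence: compound 2 h, doxycycline 1 uM final, 16 h at 37 C.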

[8] = qHTS assay to identify small molecule agonists of the AP-1 signaling pathway - cell viability counter screen (AID 1159525); also: nearly all actives have a fitted effect of over 55% in size
Procedure, shortened: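 AP-1-bla ME-180 cells in Opti-MEM with 0.5% dialyzed FBS, compound exposure 5 h at 37 C in 15-point titration. Viability read in the same wells as ATP content by CellTiter-Glo luminescence, normalised to tetra-n-octylammonium bromide and DMSO controls.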

[9] = qHTS assay to identify small molecule agonists of the AP-1 signaling pathway (AID 1159526)
[10] = qHTS assay to identify small molecule antagonists of the vitamin D receptor (VDR) signaling pathway - cell viability counter screen (AID 743225; active = well fitted curve in the direction sought with a large enough effect in the repeat runs; an effect the other way counts as inactive or inconclusive; also: nearly all actives have a fitted effect of over 50% in size)
Procedure, shortened: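 Cytotoxicity toward the VDR-bla HEK 293T line was scored by ATP-based CellTiter-Glo luminescence, read in the wells already used for the beta-lactamase readout after 16 h compound treatment under 3 nM 1-alpha,25-dihydroxyvitamin D3 stimulation.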

Measured: Potency

CCCOC(=O)c1ccccc1C(=O)OCCC
not listed: [10]
inactive: all other assays above

Nc1ncc([N+](=O)[O-])s1
not listed: [10]
inactive: all other assays above

CNC(=O)O/N=C/C(C)(C)S(C)(=O)=O
not listed: [10]
inactive: all other assays above

c1ccc2c(c1)CCCC2
not listed: [10]
inactive: all other assays above

CN(C)C(=O)Nc1cccc(C(F)(F)F)c1
not listed: [10]
inactive: all other assays above

C=CC(=O)OCCCCCC(C)C
not listed: [10]
inactive: all other assays above

Cc1ccc(O)c(C)c1
not listed: [10]
inactive: all other assays above

CNCC(O)c1ccc(O)cc1 (configuration not stated)
not listed: [10]
inactive: all other assays above

CC[N+](=O)[O-]
not listed: [10]
inactive: all other assays above

Oc1ccc(Cl)cc1
not listed: [10]
inactive: all other assays above

Cc1cccc(C)c1N
inactive: all assays above

CC(C)c1cccc(C(C)C)c1O
not listed: [10]
inactive: all other assays above

O=[N+]([O-])c1ccc(Cl)cc1
not listed: [10]
inactive: all other assays above

CN(C)NC(=O)CCC(=O)O
inactive: all assays above

CCOP(=S)(OCC)Oc1ccc([N+](=O)[O-])cc1
inactive: all assays above

O=[N+]([O-])c1ccc(Cl)c(Cl)c1
inactive: all assays above

OCC(O)CCl (configuration not stated)
not listed: [10]
inactive: all other assays above

CN(C)C(=O)Cl
inactive: all assays above

Oc1c(Br)cc(Br)cc1Br
not listed: [10]
inactive: all other assays above

CCOC(=O)CC(SP(=O)(OC)OC)C(=O)OCC (configuration not stated)
not listed: [10]
inactive: all other assays above

O=C(O)C(Br)Br
not listed: [10]
inactive: all other assays above

C=CC(=O)OCC(CC)CCCC (configuration not stated)
not listed: [10]
inactive: all other assays above

CN1C(=O)CCS(=O)(=O)C1c1ccc(Cl)cc1 (configuration not stated)
not listed: [10]
inactive: all other assays above
